Compound activity deposited in PubChem BioAssay by several laboratories.
A selection: hits, their analogues and other compounds. The true share with any hit is near 4.3%.
Bead autofluor – counter-screen for toxin protease inhibitors: compound fluorescence; 3.1% of 360,000 active; compound autofluorescence counterscreen, microsphere flow cytometry; stronger effect = higher value; fluorescence intensity (no concentration beside the values); in the data active means fluorescence intensity above about 16000; inconclusive means no clear call, values can overlap the other calls
PfHsp40 rescue – rescue of yeast from PfHsp40 toxicity, primary screen, S. cerevisiae, ATP luminescence; S. cerevisiae expressing PfHsp40, growth rescue; growth rescue, % at 12.5 µM; 0.68% of 340,000 active; in the data active means growth rescue above about 28%, passing the limit was not always enough; inconclusive means no clear call, values can overlap the other calls;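 further: yeast W303a lacking pdr1 and pdr3 grown in galactose medium; growth measured after three days at 30 °C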
MazF activator – activators of E. coli MazEF toxin-antitoxin RNase, primary screen, biochemical, fluorescence, uHTS | FAM/BHQ RNA-DNA oligo cleavage fluorescence, 5 h | activation, % at 20 µM | 0.32% of 350,000 active | AID 504720, 2011; in the data active means activation above about 50%
BoNT A protease – BoNT/A light chain protease inhibitors, primary screen, biochemical, flow cytometry, MLPCN library; 0.17% of 360,000 active; Botulinum neurotoxin type A light chain protease (Clostridium botulinum A str. ATCC 3502); multiplex microsphere protease substrate cleavage; inhibition, % at 10 µM; AID 588499, 2011; further: plate controls were buffer without enzyme for full effect and enzyme alone for no effect
Anthrax LF inh2 – Bacillus anthracis LF protease inhibitors, primary screen, biochemical, multiplex microsphere, MLPCN library. inhibition, % at 10 µM. multiplex microsphere protease cleavage assay. 0.12% of 360,000 active. Lethal factor (Bacillus anthracis), P15917; further: plate controls were buffer without enzyme for full effect and enzyme alone for no effect
BoNT F protease – BoNT/F light chain protease inhibitors, primary screen, biochemical, flow cytometry, MLPCN library; Botulinum neurotoxin type F light chain protease (Clostridium botulinum); Multiplex microsphere protease cleavage assay; inhibition, % at 10 µM; 0.22% of 360,000 active; AID 588497, 2011; in the data active means inhibition above about 35%, passing the limit was not always enough; inconclusive means no clear call, values can overlap the other calls; further: plate controls were buffer without enzyme for full effect and enzyme alone for no effect
* = called active by the depositor; u = inconclusive; x = no result given; + = active, no number. Unless noted, no stated cut-off is given here; in the data, active means inhibition above about 30%; inconclusive means no clear call, values can overlap the other calls; inactive means below that.

SMILES	Bead autofluor	PfHsp40 rescue	MazF activator	BoNT A protease	Anthrax LF inh2	BoNT F protease
Cc1cc(=O)n2nc(N3CCCC3C(=O)Nc3cccc(Cl)c3C)sc2n1 (stereo unspecified)	20778*	-0.1	-20.4	-3.4	-5.0	19.3
CSCC[C@H](NS(=O)(=O)c1ccc(C)cc1)C(=O)N1CCC(C(=O)N[C@H](C(=O)O)c2ccccc2)CC1	5590	0.1	-7.9	-0.5	-3.6	-0.6
Cc1onc(-c2ccccc2)c1C(=O)OCC(=O)N(CC(C)C)c1c(N)n(Cc2ccccc2)c(=O)[nH]c1=O	u	0.1	-0.9	-0.3	0.9	6.3
COc1ccc(C(C)=O)cc1CN1C(=O)C(C)N(c2ccc(C)cc2)C1=O (stereo unspecified)	18676*	0.3	-6.0	u	-6.6	4.8
O=C(c1c(F)cccc1F)N1CCCC(c2nc(-c3ccc(Cl)cc3)no2)C1 (stereo unspecified)	3848	0.5	0.5	3.8	-6.8	u
C=CCn1c(SC(C)C(=O)c2c(N)n(C)c(=O)n(C)c2=O)nnc1-c1ccoc1C (stereo unspecified)	8861	0.2	3.8	-0.2	5.1	6.2
O=C(NC1CCCCC1)c1cc([N+](=O)[O-])ccc1N1CCCCC1	23223*	0.0	-0.9	-1.4	-5.2	-2.4
Cn1cccc1C(=O)NC(=O)COC(=O)CCNS(=O)(=O)c1ccc(Cl)cc1	4074	-0.6	1.6	0.2	-3.0	-15.4
CN1/C(=C\C(=O)c2cccs2)C(C)(C)c2ccccc21	3404	153.5*	-9.3	11.9	5.7	-9.1
CCCNC(=O)Cn1c(=O)/c(=C\c2ccc(-c3cccc([N+](=O)[O-])c3)o2)s/c1=C\C(=O)C(C)(C)C	2727	0.3	175.0*	32.6*	15.5	12.2
Oc1cccc2c3c(oc12)CCCC3	x	x	7.2	x	x	x
COCCCNC(=O)C[C@@H]1C[C@@]2(C(=O)OC)CCCCC=C2N(CCC2=CCCCC2)C1=O	5931	x	x	-0.2	-1.1	8.5
Cc1ccc(C)c(N2N=C(C(=O)OCc3nnc(-c4ccccc4Br)o3)CCC2=O)c1	3587	x	-2.3	0.2	1.9	0.3
CCCC(=Nc1ccc(N)cc1)C1=C(O)C(C(=O)OC)C(C)(C)CC1=O (stereo unspecified)	23098*	-1.0	-9.2	u	-1.3	0.2
COc1ccc(N2CCN(C(=O)CSc3nnc(-c4cc5ccccc5cc4O)n3C)CC2)cc1	16210*	1.0	-7.0	17.0	-11.4	-14.6
O=C(c1ccc2c(c1)OCCO2)N1CCN(c2ccccn2)CC1	17835*	0.6	3.6	-38.5	-10.3	-60.2
COc1ccc(Cl)cc1N(CC(=O)Nc1cccc(SC)c1)S(C)(=O)=O	21540*	-0.1	1.7	4.1	-5.5	3.5
CN=Cc1nc(-c2ccccc2)oc1O	3683	-1.5	-6.4	-0.6	-6.5	20.8
COc1ccc(N2CCN(C(=O)c3ccc(S(=O)(=O)N4CCOCC4)cc3)CC2)cc1	22765*	1.7	-2.3	-0.5	2.1	2.0
O=C(Nc1ccc(Br)c(C(F)(F)F)c1)c1ccccc1	2447	644.4*	-6.4	-0.5	0.1	-2.9
O=CNCCc1nc2ccccc2n1CCc1ccccc1	3363	12.2	9.3	1.3	9.0	u
O=C(NC1CCSc2ccccc21)c1cc([N+](=O)[O-])ccc1N1CCOCC1 (stereo unspecified)	5084	35.8*	3.9	0.5	-4.1	10.1
CCOC(=O)N1CCC(NC(=O)CS(=O)Cc2nc(-c3ccc(Cl)cc3)oc2C)CC1 (stereo unspecified)	5239	-0.4	-1.1	3.5	-0.9	10.7
Cc1nc2ccc(NC(=O)CSc3nnc(C)s3)cc2[nH]1	3451	1.0	5.4	2.9	3.0	0.0
CCCCOc1ccc(-c2csc(N)n2)cc1[N+](=O)[O-]	2387	140.9*	-0.7	-1.1	-2.8	-3.6
SMILES	Bead autofluor	PfHsp40 rescue	MazF activator	BoNT A protease	Anthrax LF inh2	BoNT F protease
Cc1ccc(C)c(C(=O)O/N=C(\N)c2ccc(Br)cc2)c1	4979	501.7*	3.1	0.1	5.3	4.8
Cc1ccccc1NC(=O)Cc1nnc(SCC(=O)c2ccc(Br)cc2)n1C	18692*	-0.7	-4.2	u	-3.1	7.1
Cc1cc(Nc2ncc(Cl)cc2Cl)n(-c2ccccc2)n1	2195	0.4	-3.0	-0.4	0.3	-2.9
CCN(CC)c1ccc(O)c(C=Nc2ccc(C)c(C)c2)c1	2838	-0.1	-2.2	50.4*	23.0	6.7
CCC(=Nc1ccc2c(c1)CCC2)c1c(O)n(C2CCCCC2)c(=O)[nH]c1=O	22000*	0.6	-13.5	u	-0.3	-0.5
O=c1c2c3c(sc2n(CCN2CCCCC2)c(=O)n1Cc1ccco1)CCCCC3	27290*	0.7	-10.5	u	-3.7	-11.3
COc1ccc2c(c1)c1nc3ccccc3nc1n2CCn1c(=O)oc2ccccc21	16506*	0.0	1.1	0.9	-0.2	1.2
CN(C(=S)NC(=O)Cc1ccccc1)c1ccccc1	4495	0.7	8.3	0.0	-3.3	-7.1
Cc1cc(=O)c2c(o1)C(=O)c1occc1C2=O	4006	0.5	5.7	-0.3	-12.8	2.1
O=C(Nc1ccc2c(c1)C(=O)N(c1ccccc1)C2=O)C1CCCO1 (stereo unspecified)	21610*	0.0	2.2	u	-5.0	-0.3
Cc1ccc(-n2nc(C(=O)c3ccccc3)n3c(=O)c(Cc4ccccc4)nnc23)cc1	10540	2.6	-1.0	0.1	1.6	-2.3
CC(OC(=O)CCN=C1NS(=O)(=O)c2ccccc21)C(=O)Nc1ccc(N(C)C)cc1 (stereo unspecified)	5280	-0.8	3.4	-0.9	2.8	2.4
CC[C@@H]1Cc2[nH][nH]c(=O)c2[C@@H](c2ccc(Cl)cc2)O1	5722	x	x	0.1	-0.2	-5.2
CCOC(=O)/C=c1\s/c(=C\c2c(OC)ccc3ccccc23)c(=O)n1CC(=O)NCC1CCCO1 (stereo unspecified)	16857*	0.2	+	-2.0	-3.5	-6.4
O=C(c1ccc2nc3ccc(Cl)cc3c(=O)n2c1)N1CCOCC1	21084*	-1.9	-3.9	-1.7	-0.2	-0.3
C=CCn1c(SCC(N)=O)nnc1-c1ccccc1O	3142	-1.1	-2.3	0.9	3.5	17.7
COc1ccccc1-n1c(-c2ccoc2)nc2ccccc2c1=O	2217	0.0	4.8	-0.4	-3.3	-10.4
CCC(C)(C(=O)NC1CCCC1)N(C(=O)Cc1cccs1)c1c(C)n(C)n(-c2ccccc2)c1=O (stereo unspecified)	4055	-0.3	-0.6	0.7	3.3	-0.3
CCOC(=O)C1(CCCc2ccccc2)CCN(C2CCN(C(C)=O)CC2)CC1	5343	0.7	10.7	0.0	-9.3	-5.7
Cc1cccc(/C=C2\Sc3ccc(C(=O)N4CCC(C)CC4)cc3N(C)C2=O)c1	5632	-1.3	-2.1	0.2	-2.5	-1.7
COCCN(CCOC)C(=O)Nc1ccc(Cl)cc1	4911	-0.5	-0.3	-0.3	-0.9	-1.5
COc1cc(C2C(C#N)=C(N)Oc3c2ccc2ccccc32)ccc1OCC(=O)Nc1ccccc1C (stereo unspecified)	22354*	-0.4	1.9	u	-1.0	-0.4
